This is a sample that favours compounds with a hit; in the whole collection about 1.8% have one here.
Myeloid diff 2 – myeloid differentiation induction. ER-HoxA9 myeloid progenitors, lysozyme-GFP differentiation, flow cytometry. calls only at 10 µM. 360,000 compounds, 1% hits;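 active means normalized GFP-positive differentiation at or above the plate's own cutoff, the solvent-only control mean plus 3 SD; inconclusive means no clear call, values can overlap the other calls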;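 further: cells exposed to compound for four days before flow analysis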
ABCB6 inh MLPCN – blocks the human ABCB6 transporter; fluorescence ratio to DMSO, % at 10 µM; K562-ABCB6 porphyrin accumulation, flow cytometry, 1 h; hits give low values; AID 602162; 360,000 compounds, 0.19% hits; Q9NP58;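 active means fluorescence ratio to DMSO below 75%, the collection mean minus 3 SD; inconclusive means too few cells collected in the well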;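 further: signal is porphyrin accumulated inside mitochondria; lower ratio means ABCB6 inhibition with less porphyrin fluorescence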
Granule exo inh – lytic granule exocytosis inhibition; 360,000 compounds, 0.66% hits; inhibition, % at 10 µM; TALL-104 LAMP-1 surface exposure, flow cytometry; cells stimulated with thapsigargin and PMA;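 active means inhibition above about 55%, limit read from the data; inconclusive means no clear call, values can overlap the other calls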
ABCB6 inh CP1 – human ABCB6 transporter inhibition; shares compounds with ABCB6 inh MLPCN; AID 602430; 700 tested, under 10 active; ratio response (% of DMSO), % at 10 µM; K562-ABCB6 porphyrin accumulation, flow cytometry, 1 h; hits give low values;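 active means repeat-averaged ratio response below 75% of DMSO, the collection mean minus 3 SD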;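 further: median porphyrin fluorescence at 575 nm with 488 nm excitation from mitochondria; lower ratio means less porphyrin signal so ABCB6 inhibition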
Of the large screens only hits and unclear results are named; the others gave an inactive call (follow-up assays come after a bar, where shown).

CCCCCCCCN1C(=O)[C@H](CC(=O)N2CCSCC2)C[C@@]2(C(=O)OCC)CCCC=C12	none
CC1CN(C(=O)CCC(=O)NCc2ccccc2Cl)c2ccccc2S1 (centres undefined)	none
CCc1c(-c2ccccc2)ncn1Cc1cccc(-c2ccccc2)c1	none (no result: ABCB6 inh MLPCN)
COc1ccc(S(=O)(=O)N2CCC(C(=O)N[C@@H](C)C(=O)NC3CC3)CC2)cc1	none
CC(=O)Nc1ccc(NC(=O)[C@H](C)NC(=O)c2ccco2)cc1	ABCB6 inh MLPCN 64 | ABCB6 inh CP1 inactive
O=C1NN(CCO)C(=S)Nc2ccccc21	none
COc1cc(C2=NOC(C(=O)N3CCCc4ccccc43)C2)cc(OC)c1OC (centres undefined)	ABCB6 inh MLPCN 64 | ABCB6 inh CP1 inactive
CCCc1nc2ccc(NC(=O)c3cccs3)cc2c(=O)n1Cc1ccc(Cl)cc1	ABCB6 inh MLPCN 73 | ABCB6 inh CP1 inactive
COc1ccc(NC(=O)Nc2cccc3c2O[C@H](CN(C)S(C)(=O)=O)[C@@H](C)CN([C@H](C)CO)C3=O)cc1	none
Cc1cc(OCCN2CCC(Cc3ccccc3)CC2)ccc1[N+](=O)[O-]	none
CC1(C)C(=O)Nc2ccccc2N1C(=O)COC(=O)Cc1ccccc1F	none
CC(=O)Nc1c(Cl)c2c(c(Cl)c1Br)-c1ccc(Cl)cc1C2	none
CC(=O)c1cccc(NC(=O)CN2C(=O)NC3(CCCCCCC3)C2=O)c1	ABCB6 inh MLPCN 61 | ABCB6 inh CP1 inactive
CC(C)(C)OC(=O)N1CCCN(C(=O)c2ccc(Cl)cc2)CC1	none
Cc1[nH]c2ccccc2c1C(=O)CSc1nc2ccccc2c(=O)n1CCCN1CCOCC1	none
O=[N+]([O-])c1ccc(Sc2ncccn2)c([N+](=O)[O-])c1	none
COc1ccc(NC(=O)c2ccccc2NC(=O)CSc2ccc(C)cc2)cc1	ABCB6 inh MLPCN 58 | ABCB6 inh CP1 inactive
CCCc1ccc(S(=O)(=O)NCc2nnc(SC)n2C)cc1	ABCB6 inh MLPCN 63 | ABCB6 inh CP1 inactive
Cc1ccc(S(=O)(=O)N2CCN(C(=O)C(C)Cn3cncn3)CC2)cc1 (centres undefined)	Myeloid diff 2 inconclusive
CCOC(=O)[C@@H](NC(=O)/C=C/[C@H]1O[C@@H](n2ccc(=O)[nH]c2=O)[C@H](O)[C@@H]1O)C(C)C	none
Cc1ccc(N2C(=O)C(CN3CCCC3)C2c2ccccc2)cc1 (centres undefined)	ABCB6 inh MLPCN 73.0 | ABCB6 inh CP1 inactive
COc1ccccc1NC(=O)CSc1nnc(-c2ccccn2)n1Cc1ccco1	none
CCCCCC(O)(c1ccccc1)C(CN1CCOCC1)c1ccccc1 (centres undefined)	ABCB6 inh MLPCN 72 | ABCB6 inh CP1 inactive
CN1/C(=C/C=C(C#N)C#N)C(C)(C)c2ccccc21	none
Cc1ccc(S(=O)(=O)N2CCN(Cc3ccccc3)CC2)cc1	ABCB6 inh MLPCN 8.0 | ABCB6 inh CP1 inactive
COc1cc(C(=O)OCC(=O)NC2CCCCC2)cc(OC)c1OC	none
Cc1cc(C)cc(OCC(=O)NN2Cc3ccccc3C2=N)c1	none
O=C1OCCOC2CCCc3oc(C4=CCCCC4)c1c32 (centres undefined)	none
Cc1ccc(C2=NN(C(=O)CSc3nc4ncc(Cl)cc4[nH]3)C(c3ccco3)C2)cc1 (centres undefined)	none
O=C(CSc1ccc(F)cc1)N1CCN(S(=O)(=O)c2ccccc2)CC1	none
COc1ccc(-c2cc(=O)c3cc(C)ccc3[nH]2)cc1	none
CCc1ccc(CCC(=O)Nc2sc(C)c(C)c2C(=O)OC)o1	ABCB6 inh MLPCN 69 | ABCB6 inh CP1 inactive
Cc1ccc(N2C(=O)CC(N3CCN(c4ccccn4)CC3)C2=O)cc1 (centres undefined)	none
O=C(Cn1cc([N+](=O)[O-])ccc1=O)N1CCc2ccccc21	none
C[C@H](CO)N1C[C@H](C)[C@H](CN(C)Cc2ccccc2)Oc2ncc(Br)cc2C1=O	none
Cc1ccc(SCCN2CCC(O)CCC2=O)cc1 (centres undefined)	none
O=C1NN(c2ccccc2)C(=O)/C1=C/c1ccc(-c2ccc(C(=O)O)cc2)o1	none
CCN1CCN(S(=O)(=O)c2ccc(OC)c(Br)c2)CC1	ABCB6 inh MLPCN 74 | ABCB6 inh CP1 inactive
Cc1nc(SCc2nc3ccc(F)cc3[nH]2)c2oc3ccccc3c2n1	none
O=C1C2CC3N1CCC31c3ccccc3-n3c1c2ccc3=O (centres undefined)	none
Cc1cccc(NC(=O)CSc2nnc3ccc(-c4cccnc4)nn23)c1	none
Cc1csc(N=Cc2ccc([N+](=O)[O-])o2)n1	none
CCC(=O)Nc1ccc(/C(C)=N\NC(=O)c2ccc(C)s2)cc1	none
O=C(CCc1nnc2ccc(NCc3ccco3)nn12)N1CCN(c2ccccc2F)CC1	Myeloid diff 2 inconclusive
O=C(COc1ccc(Br)cc1)Nc1nc(-c2cccnc2)cs1	none
CCOc1cc(CNCCO)cc(Br)c1OCc1ccccc1Cl	none
CC1CCCCN1C(=O)CSc1nc(C2CC2)nc2ccccc12 (centres undefined)	none
CCOC(=O)c1c(/N=C/c2ccc(OC)cc2O)sc2c1CCN(C)C2	none
COc1ccc(-c2cc(C(=O)Nc3ccc(OC)c(OC)c3)[nH]n2)c(C)c1	ABCB6 inh MLPCN 70.0 | ABCB6 inh CP1 inactive
C[n+]1c(-c2ccccc2)cc2c(=Cc3ccccc3)c3ccccc3n21	Myeloid diff 2 inconclusive
Cc1ccsc1C(=O)Nc1cc(Cl)ccc1-n1cncn1	none
O=S(=O)(c1ccccc1)N1CCN(Cc2ccccc2)CC1	none
Cc1c(C(=O)Nc2cc(F)ccc2F)sc2nc3n(c(=O)c12)CCCCC3	none
CCOC(=O)CC1C(=O)NCCN1S(=O)(=O)c1ccc(F)cc1 (centres undefined)	none
COc1ccc(S(=O)(=O)NC(=O)C2(C)CCN2C(=O)Cc2ccccc2Cl)cc1 (centres undefined)	none | ABCB6 inh CP1 inactive
COc1cc(CN2C[C@@H](CO)O[C@@H](n3cnc4c(N5CCN(C)CC5)ncnc43)C2)cc(OC)c1OC	none
COc1cc2cc(C(=O)NC(C)c3cccc4ccccc34)c(N)nc2cc1OC (centres undefined)	none
O=C(Cn1ncc2c(=O)oc3ccccc3c21)N1CCN(C(=O)c2ccco2)CC1	none
CC1(C(=O)NS(=O)(=O)c2ccccc2C(F)(F)F)CCN1C(=O)CC1CCCCC1 (centres undefined)	none
CCC(=O)Nc1ccc(C(=O)NNC(=O)C(c2ccccc2)c2ccccc2)cc1	none
NNC(=O)c1ccc(Cn2cc(Br)cn2)o1	none
Cc1cc(C)c(C#N)c(N2CCN(Cc3ccccc3)CC2)n1	ABCB6 inh MLPCN 47 | ABCB6 inh CP1 inactive
O=C(O)c1ccc(CSCc2ccco2)cc1	ABCB6 inh MLPCN 74 | ABCB6 inh CP1 inactive

From PubChem BioAssay
